Molecules are shown by their SMILES. “And” between values parts separate entries of the source, which are not always exact repeats. Equal entries are not always repeated. Records with an inconclusive call do not appear. Unmarked numbers belong to inactive results. Calls follow the shape of the dose curve; as a rule, active = well fitted activation curve with a large enough effect in the signal ratio; inconclusive = small, poorly fitted or top-dose-only effect, or a change in a side signal; inactive = flat fitted curve, though single readings scatter; the % refers to the signal ratio.

The text below walks through data of PubChem BioAssay (NCATS).

This test is described as follows: qHTS assay for small molecule activators of the nuclear factor-kappa B (NF-kB) signaling pathway (AID 651749). Also: series mostly up to about 77 µM; % of control where 0% means no effect. The conditions noted are these: NF-kB-bla ME-180 cells, beta-lactamase FRET ratio, 16 h; activation: stronger effect = higher value. An excerpt:
National Center for Advancing Translational Sciences [NCATS] NIH Chemical Genomics Center [NCGC] U.S. Environmental Protection Agency [EPA] National Institutes of Environmental Health Sciences [NIEHS] National Toxicology Program [NTP] Assay Overview: Transcription factors and their stimulated target gene expression play pivotal roles across many cellular processes including responses to environmental stimuli. Proper regulation of associated pathways is critical to maintain cell health and function. Constitutive activation of transcription factor pathways has been implicated in tumors as it may block cellular functions such as apoptosis and lead to invasion and metastasis. One important transcription factor that stimulates gene expression in response to cytokines, UV radiation, and other stimuli is nuclear factor-kappa B (NF-kB). To measure activation of the NF-kB pathway, the NF-kB-bla ME-180 cell line stably expressed beta-lactamase reporter gene under the regulation of a NF-kB response element was obtained from Invitrogen. This assay allows measurement of the NF-kB pathway activity induced by compounds in a ME-180 cell line. This system quantitates NF-kB activity using a FRET-based assay system where beta-lactamase expression disrupts FRET, allowing for fluorescent measurement of activity.
Assay Protocol Summary: For toxicology screening, 2,000 cells in 5 uL/well were dispensed into black, clear-bottom 1536-well plates using a Multidrop Combi (Thermo Scientific) dispenser. Following transfer of 23 nL compound or DMSO vehicle by a pin tool, the plates were incubated 16 hr at 37C and 5% CO2.
On the technique in general: In qHTS, concentration-response curves come from the screen itself.
For `Cc1ccc(N=Nc2c(O)ccc3ccccc23)c(C)c1`, the activation is 6%.

Turning to `CCCCOCC(C)OCC(C)O` (stereo not given), the activation was -0.368%.

In the case of `COC(=O)c1ccc(CNS(C)(=O)=O)cc1S(=O)(=O)NC(=O)Nc1nc(OC)cc(OC)n1`, the activation was 1.5%.

Take `CSc1ccc(Cl)cc1`: the activation was -1.66%.

In the case of `Fc1ccc(Br)cc1`, the activation is 1.17%.

On to `O=C(OCC1CCC2OC2C1)C1CCC2OC2C1` (stereo not given), for which the activation is 1.33%.

As to `CC(Cl)(Cl)C(=O)OCCOc1cc(Cl)c(Cl)cc1Cl`, the activation is -1.51%.

Consider `c1ccc(-c2ccc(-c3ccccc3)cc2)cc1`, for which the activation is 0.439%.

Take `C[Si](C)(Cl)[Si](C)(C)Cl`: the activation was -1.24%.

On to `O=C(O)C(c1ccc(Cl)cc1)c1ccc(Cl)cc1`, for which the activation is 0.121%.

`CNc1nc(=O)n(C2CCC(O)CC2)c(=O)n1C` (stereo not given): the activation was -0.329%.

In the case of `CCCCCCCCCCCCCCO`, the activation was 0.681%.

For the compound `CC1(C)C(=O)N(Br)C(=O)N1Cl`, the activation was -2.38%.

As to `CC(C)OC(=O)c1ccccc1C(=O)OC(C)C`, the activation is -2.02%.

`CN(C)CCOCCN(C)C`: the activation is 0.657%.

As for `COC(=O)c1cccc(C)c1S(=O)(=O)NC(=O)Nc1nc(OCC(F)(F)F)nc(N(C)C)n1`, the activation is 0.0138%.

Turning to `C[Si]1(C)O[Si](C)(C)O[Si](C)(C)O1`, the activation was -0.149%.

For `CCCCOC(=O)/C=C\C(=O)OCCCC`, the activation is 0.89%.

Take `O=C1NC(=O)C(Cc2ccc(OCCN3COc4ccccc4C3=O)cc2)S1` (stereo not given): the activation is 0.424%.

As for `Nc1c(N=Nc2ccc(S(=O)(=O)CCOS(=O)(=O)O)cc2)c(S(=O)(=O)O)cc2cc(S(=O)(=O)O)c(N=Nc3ccc(S(=O)(=O)CCOS(=O)(=O)O)cc3)c(O)c12`, the activation is 1.61%.

Take `CCCCOCCOCCOC(=O)CCCCC(=O)OCCOCCOCCCC`: the activation is -0.225%.

In the case of `C=C[Si](C)(C)O[Si](C)(C)C=C`, the activation was -0.794%.

In the case of `COc1ccccc1NC(=O)CC(C)=O`, the activation was -0.04%.

Consider `C=CCOC(=O)CC(C)C`, for which the activation is -0.542%.

`C=C(C)C(=O)OCCOCCOCCOC(=O)C(=C)C`: the activation is -1.62%.

`O=C(OCCOCCOC(=O)c1ccccc1)c1ccccc1`: the activation is 0.298%.

Turning to `O=C(O)CCCCCCCCCCC(=O)O`, the activation was -0.986%.

As to `O=S(=O)(O)c1ccc(N=Nc2cc(S(=O)(=O)O)c3ccccc3c2O)c2ccccc12`, the activation is 0.356%.

Take `CCCCCCCCCCCCCCCCCC#N`: the activation is -1.03%.

On to `OCCC(F)(F)C(F)(F)C(F)(F)C(F)(F)C(F)(F)C(F)(F)C(F)(F)C(F)(F)F`, for which the activation is 1.52%.

As for `CO[Si](OC)(OC)c1ccccc1`, the activation was 0.204%.

Take `CC(C)=CCC/C(C)=C\CO`: the activation is -1.2%.

Take `CN(C)c1nc(=O)n(C2CCC(O)CC2)c(=O)n1C` (stereo not given): the activation was -0.848%.

Regarding `CN=C(N)NCC1CCOC1` (stereo not given), the activation is -4.18%.

`OCCOCCOCCOCCO`: the activation is -0.834%.

As for `Nc1cc(Cl)c(O)c(Cl)c1`, the activation is -1.35%.

Take `C=CC(=O)NC(C)(C)CS(=O)(=O)O`: the activation is -1.64% and -0.911%.

For `C/C(=C\C(C)CC(C)CC(C)C)C1CC(=O)OC1=O` (stereo not given), the activation was -0.74%.

On to `CCNc1nc(N)nc(Cl)n1`, for which the activation is -0.704% and -0.787%.

With `COC(OC)(C(=O)c1ccccc1)c1ccccc1`, the activation was 0.121%.
